This passage reports INHIBITION results from ChEMBL document CHEMBL4513216, “Probing the Open Global Health Chemical Diversity Library for Multistage-Active Starting Points for Next-Generation Antimalarials” (ACS Infect Dis, 2020).

The structures appear in SMILES notation. In all, about 69,000 compounds went through this assay and about 8,600 (12%) showed an effect of 50% or more. The list comes from a sample in which strong results are over-represented; it also holds similar structures and randomly drawn compounds.

In the assay the test system is Plasmodium berghei. As to the kind of experiment: Screen against P. berghei liver stage (PbLuc), transformed with Luciferase, at 10uM. The assay is classed as functional, HepG2. To be noted: tested at 10 uM.
In the case of `COC1(CNC(=O)c2ccoc2)CCSC1` (centres undefined), the INHIBITION is reported as 14.2%.
The figure for `CC1=C(c2ccc(F)cc2)S(=O)(=O)N=C1N1CCc2ccccc21` is 0.29%; for `CC(=O)N1CCC2(CC1)CN(CC(C)C)CC21CCNC1=O` (centres undefined) it is -33.1%; for `Cc1ccc(S(=O)(=O)NC(=O)CCOCc2ccccc2)s1` it is 36.3%.
The figure for `COc1ccc(-c2ccc(C3CNCCO3)nc2)cc1` (centres undefined) is 91.6%; for `CN1CCO[C@@H]2CN(C(=O)c3ccc4[nH]ccc4c3)CC[C@@H]2C1` it is 43%.
Consider `Cc1cccc(C(Nc2nccc(C)n2)C2CC2)n1` (centres undefined), for which the INHIBITION is recorded as 6.66%.
For the molecule `CCCS(=O)(=O)NC1CCN(c2cccc(F)c2C#N)CC1`, the INHIBITION came to 25.4%.
The figure for `CCc1nnc2n1CCN(C(=O)c1cc3c(F)cccc3[nH]1)C2` is 21%.
`O=C(Nc1ccc(CCN2CCOCC2)cc1)C1CC1`: the INHIBITION was found to be 6.35%.
Consider `CNC(=O)C1CCC2(CCN(c3nncs3)CC2)CO1` (centres undefined), for which the INHIBITION is given as 61.9%.
For `Cc1cc(N2CCC(NC(=O)CCC3CCCO3)CC2)nc(C)n1` (centres undefined), the INHIBITION worked out at 62.2%.
In the case of `CS(=O)(=O)Cc1ccc(CNC(=O)N2CCC(C(N)=O)C2)cc1` (centres undefined) it was 2.97%; in that of `CC(C)Cc1nc(OCC(N)=O)c(C#N)c2c1CCCC2`, 51%.
The figure for `O=C(CCc1cccc(Cl)c1Cl)N1CCOCC1c1ncon1` (centres undefined) is 33.8%; for `CNS(=O)(=O)Cc1cccc(CNc2ccc(C#N)cn2)c1` it is -55%.
On to `CC(C)C1CN(C(=O)c2cn3cc(Cl)cnc3n2)CCCN1CC1CC1` (centres undefined), for which the INHIBITION is on record as 60.3%.
As for `Cn1cc(CN2CCC3(CCCN(Cc4ccccn4)C3)CC2)cn1`, the INHIBITION was -3.19%.
In the case of `CCNC(=O)COc1ccccc1N1CCCC(C)C1` (centres undefined) it was 36.2%.
The figure for `CN1CCCCC1c1ncc2c(n1)CCN(Cc1ccc(F)cc1)C2` (centres undefined) is 24.4%; for `Cc1cn2c(n1)CCC(NC(=O)CCCn1cncn1)C2` (centres undefined) it is 29.2%; for `COCCN1C[C@H]2CCN(c3ncccn3)CC[C@H]2S1(=O)=O` it is 82.9%.
Turning to `CO[C@@H]1CCN(S(=O)(=O)N(C)C)[C@@H]2CN(Cc3cccnc3)C[C@@H]21`, the INHIBITION is reported as 36.2%.
The figure for `COCCNC(=O)N1CC(Cc2ccccc2F)C1` is -20.6%; for `CC(=O)N1CCC(Cc2cncc(-c3c(C)n[nH]c3C)n2)C1` (centres undefined) it is 28%.
`COc1ccc(CNC[C@H]2COCc3nc4cccnc4n32)cc1`: the INHIBITION amounted to 6.55%.
Take `CN(C)c1cnn(Cc2nc3ccccc3n2C)c(=O)c1`: the INHIBITION is 29.4%.
In the case of `O=C(NCc1cccc(F)c1F)c1cc(CN2CCCC(O)C2)on1` (centres undefined), the INHIBITION is 34.1%.
Consider `CN(C)C(=O)CN1CCCC(Cc2ccc(N3CCCC3)nn2)C1` (centres undefined), for which the INHIBITION was 42.4%.
